NCOA3 inh – inhibits human SRC3 coactivator; HEK293 GAL4-SRC3 luciferase reporter, luminescence; inhibition, % at 3.6 µM; 0.17% of 360,000 active; AID 588352;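 active = inhibition above a per-campaign cutoff, the mean of all compounds plus 3 SD, cut at about 60% in these data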;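 note: 0% = DMSO-treated cells and 100% = gossypol-treated cells at 36 µM; higher means less SRC3-driven luciferase light from the GAL4 reporter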
NR5A2 inv ag – suppresses constitutive activity of human LRH-1; O00482; HEK293T StAR-luciferase reporter, LRH-1 transfected, 24 h; inhibition, % at 3.6 µM; 0.13% of 360,000 active; AID 602396;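 active = inhibition above the mean inhibition of all tested compounds plus 3 SD, cut at about 73% in these data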;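 note: 0% = DMSO wells and 100% = reporter-only cells lacking LRH-1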
Gli-Sufu antag – antagonists of Gli-Sufu signaling. Sufu-KO-LIGHT fibroblasts, Gli luciferase reporter luminescence. inhibition, % at 5 µM. 0.74% of 340,000 active. AID 588413;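 active = inhibition above about 55%, limit read from the data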;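 note: 0% = DMSO-treated cells and 100% = wells with medium but no cells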
SRC1 inh – inhibitors of human steroid receptor coactivator 1 (SRC1) | Q15788 | HEK293 GAL4-SRC1 luciferase reporter, luminescence | inhibition, % at 3.6 µM | 0.12% of 360,000 active | AID 588354;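 active = inhibition above the campaign mean plus 3 SD, with each screening campaign given its own cutoff, cut at about 60% in these data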;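 note: 0% = DMSO treated cells and 100% = gossypol at 36 µM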
SRC2 inh – human SRC2 (NCOA2) inhibition; AID 651957; Q15596; inhibition, % at 9 µM; HEK293 GAL4-SRC2 luciferase reporter, luminescence; 0.17% of 370,000 active;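 active = inhibition above the mean inhibition of all tested compounds plus 3 SD, set per campaign, cut at about 52% in these data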;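 note: 0% = DMSO treated cells and 100% = cells given Gossypol at 36 µM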
Gli antag conf – confirmation of Gli-SUFU pathway antagonists. shares compounds with Gli-Sufu antag. Sufu-KO-LIGHT cells, Gli luciferase reporter, luminescence. inhibition, % at 5 µM. 40% of 2,500 active. AID 602428;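 active = mean inhibition at 5 µM reaching about 45%, limit read from the data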;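 note: plate controls were DMSO-treated cells for no effect and wells lacking cells for full effect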
Gli cytotox – counter-screen for Gli-SUFU antagonists: cytotoxicity; shares compounds with Gli-Sufu antag; Sufu-KO-LIGHT cells cytotoxicity, ATP luminescence; cytotoxicity, % at 5 µM; 32% of 2,500 active; AID 651994;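 active = mean cytotoxicity at 5 µM above about 25%, limit read from the data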;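 note: cells exposed to compound overnight for roughly 16 to 18 hours; plate controls were DMSO wells with cells for no effect and medium without cells for full effect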
Wnt3a counter – Wnt3a reporter inhibition counter-screen | shares compounds with Gli-Sufu antag | Wnt-LIGHT cells, Wnt3a-driven luciferase reporter, luminescence | inhibition, % at 6.25 µM | 20% of 2,500 active | AID 651995;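 active = mean inhibition above about 25%, limit read from the data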
Active calls of the source: *; · = no result shown. In the library only some 0.83% were active in any assay of this set; here they are far more common.

SMILES | NCOA3 inh | NR5A2 inv ag | Gli-Sufu antag | SRC1 inh | SRC2 inh | Gli antag conf | Gli cytotox | Wnt3a counter
Cc1cc(C)nc(SCc2ccc(C(=O)N/N=C/c3cccc(O)c3O)cc2)n1 | 66* | -6 | 84* | 24 | 33 | · | · | ·
O=C(C[C@H]1C/C=C\C[C@H](NC(=O)OCC2c3ccccc3-c3ccccc32)C(=O)OC[C@@H]2CCCN2C1=O)N[C@H](CO)Cc1ccccc1 | 6 | 8 | 50 | -1 | · | 46* | 11 | -7
Cc1cccc(N/C(N)=N/c2nc(C(F)(F)F)cc(C(F)(F)F)n2)c1 | 20 | -12 | 6 | -9 | -11 | · | · | ·
CC(=O)NC(CCS(C)(=O)=O)C(=O)Nc1cc(C)ccc1C (stereo not drawn) | 1 | -5 | 54 | -5 | -30 | 10 | 7 | -11
O=C(c1ccccc1)c1cc([N+](=O)[O-])ccc1N1CCOCC1 | 8 | 27 | 50 | -9 | 13 | 56* | 53* | -42
CCCCNC(=O)C1(C(=O)c2ccc(OC)cc2)CC(c2ccccc2C(F)(F)F)=NO1 (stereo not drawn) | · | · | · | · | 3 | · | · | ·
CCOC(=O)c1ccc2c(c1)n(CC)c(/C=C/Nc1ccccc1)[n+]2CC | 21 | -14 | 54 | 14 | -1 | 53* | 34* | -13
CCOC(=O)c1c(NC(=O)c2ccccc2N(C)S(=O)(=O)c2ccccc2)sc2c1CCCC2 | 12 | -3 | 52 | 15 | -1 | 14 | 15 | -35
Clc1ccc(-n2c(SCc3cccc4ccccc34)nnc2-c2cccnc2)cc1 | · | · | · | · | 11 | · | · | ·
COc1ccc(-c2cc(-c3nnc4sc(Cc5cccs5)nn34)[nH]n2)cc1 | · | · | · | · | -8 | · | · | ·
Cn1nc(C(C)(C)C)cc1C(=O)NCc1ccc(N2CCCC2=O)cc1 | 38 | 35 | 81* | 15 | 18 | 77* | 36* | 42*
Cc1ccc(C)c(N2CCN(c3nc4ccccc4c(=O)n3Cc3ccccc3)CC2)c1 | 26 | 7 | 55 | 4 | -1 | 24 | 15 | -6
O=C1CCN(CCc2ccccc2)CCN1[C@H](CSc1ccccc1)Cc1ccccc1 | 4 | 6 | 62* | 0 | -3 | 27 | 23 | -12
COC(=O)C[C@H]1CC[C@H]2[C@H](COc3ccc(NC(=O)Nc4ccccc4F)cc3C(=O)N2C)O1 | · | · | · | · | -3 | · | · | ·
O=C1CCCC/C1=C/Nc1cccc(C(F)(F)F)c1 | 0 | -23 | -8 | -16 | -7 | · | · | ·
O=c1c2ccccc2cnn1CCOc1ccccc1 | 36 | -52 | 59* | -6 | 16 | 38 | 18 | 95*
COc1ccc2c(c1)-c1c(ssc1=S)C(C)(C)N2 | 66* | 46 | -21 | 58 | 42 | · | · | ·
CC(=O)N1CCCc2cc(S(=O)(=O)N3CCCC(C(=O)NCc4ccccc4)C3)ccc21 (stereo not drawn) | 4 | 5 | 51 | -3 | -1 | 21 | 8 | -8
COc1ccc(/C=C2\SC(=S)N(CCC(=O)Nc3ccc(C(=O)O)cc3)C2=O)cc1 | 8 | -6 | 32 | -13 | 5 | · | · | ·
O=C(CSc1nnc(COc2ccc(Cl)cc2)n1Cc1ccco1)Nc1ccc2c(c1)OCO2 | · | · | · | · | 4 | · | · | ·
O=C(c1cc2nc(-c3ccc(F)cc3)cc(C(F)(F)F)n2n1)N1CCCCC1c1cccnc1 (stereo not drawn) | 27 | 10 | 67* | 13 | 10 | 64* | 32* | 22
O=C(NC1CCCCN(Cc2cccc(C(F)(F)F)c2)C1=O)c1ccc(F)c(F)c1 (stereo not drawn) | · | · | · | · | -2 | · | · | ·
COc1ccc(-n2c(-c3ccc(Cl)cc3)c[n+]3c2CCc2ccccc2-3)cc1 | 49 | 55 | 85* | 23 | 29 | 86* | 28* | 13
CC(C)(C)c1ccc(C(=O)Nc2ccc(N3CCOCC3)cc2)cc1 | 0 | -7 | -3 | 2 | 12 | · | · | ·
Cc1c(C(C)C)c(=O)n(-c2ccc(S(=O)(=O)NCc3ccccc3)cc2)n1C | -5 | 43 | 71* | 25 | 14 | 63* | 23 | 6
SMILES | NCOA3 inh | NR5A2 inv ag | Gli-Sufu antag | SRC1 inh | SRC2 inh | Gli antag conf | Gli cytotox | Wnt3a counter
CC(=O)c1cc(-c2cc(C(=O)O)cc([N+](=O)[O-])c2)c(=O)n2c1CCC2 | · | · | · | · | 2 | · | · | ·
CC1CCN(c2ccccc2NC(=S)NC(=O)c2ccc(-c3cccc([N+](=O)[O-])c3)o2)CC1 | -9 | -20 | 79* | -10 | -32 | 86* | 32* | 15
Cc1oc(-c2ccc(Cl)cc2)nc1CS(=O)CC(=O)NCc1ccccc1 (stereo not drawn) | -28 | 10 | -25 | -5 | -17 | · | · | ·
CC(C)(C)c1ccc(C(=O)NC(=S)Nc2ccc(N3CCOCC3)cc2)cc1 | 11 | -16 | 60* | -17 | -17 | 52* | 23 | -72
Clc1ccccc1CN(Cc1ccccc1)c1ncnc2nc[nH]c12 | 8 | 6 | 2 | -4 | 6 | · | · | ·
O=C1CCCCCN1C(=O)c1ccccc1 | -6 | 14 | 6 | -12 | -1 | · | · | ·
CN(Cc1cnc2nc(N)nc(N)c2n1)c1ccc(C(=O)NC(CCC(=O)O)C(=O)O)c2ccccc12 (stereo not drawn) | 64* | 46 | 58* | 73* | 15 | 38 | 29* | 2
COc1ccc(/C=N/NC(=O)c2nc(-c3ccccc3)n(-c3ccccc3)n2)cc1 | 16 | -6 | 30 | 11 | 12 | · | · | ·
Cc1cc(S(=O)(=O)N2CCCC(C(=O)Nc3ccc(C(=O)O)cc3)C2)ccc1Cl (stereo not drawn) | 10 | -2 | 55* | 0 | 0 | 16 | -7 | 14
O=C(N[C@H]1C/C=C\C[C@@H](CC(=O)N(CCO)Cc2ccccc2)C(=O)NC[C@H](c2ccccc2)OC1=O)OCC1c2ccccc2-c2ccccc21 | -18 | -30 | 59* | -11 | 2 | 59* | 16 | 34*
CCC(C)N(C(=O)CSc1nc(C)c(C)c(C)c1C#N)C1CCS(=O)(=O)C1 (stereo not drawn) | 26 | 28 | 54 | 13 | 0 | 11 | 7 | -23
Cc1ccnc(NC(=O)CCC(=O)N(CC(=O)NCc2ccc(F)cc2)Cc2ccco2)c1 | 12 | -3 | 63* | -6 | -37 | 15 | 8 | -6
COC(=O)C1=C(CN2CCCc3ccccc32)NC(=O)NC1c1ccc(F)cc1 (stereo not drawn) | 84* | 91* | 82* | 87* | 85* | 36 | 19 | 72*
Cc1c(C(C)C)c(=O)n(-c2ccc(S(=O)(=O)NC3CCCCC3)cc2)n1C | 28 | 44 | 68* | 21 | 7 | 60* | 25* | -4
CN1CCc2c(c3ccccc3n2Cc2ccccc2)C1 | 7 | 5 | -3 | -14 | -2 | · | · | ·
O=C(C[C@@H]1C/C=C\C[C@H](NC(=O)OCC2c3ccccc3-c3ccccc32)C(=O)OC[C@H]2CCCN2C1=O)N[C@H](CO)Cc1ccccc1 | -27 | 12 | 68* | -1 | -22 | 65* | 24 | -19
O=C(Nc1nc2ccccc2[nH]1)c1ccccc1OC(F)F | -82 | -120 | -99 | -94 | -18 | · | · | ·
CCOC(=O)c1c(C)[nH]c(C)c1S(=O)(=O)NCCN1CCN(c2ccccc2F)CC1 | 8 | 15 | 67* | -15 | 0 | 21 | 12 | -17
CN(C)S(=O)(=O)c1ccc2oc(SCC(N)=O)nc2c1 | 15 | 11 | 67* | 9 | -3 | 12 | 7 | -3

Bioassay records: PubChem BioAssay, several laboratories
